Most compounds without a hit are left out; they make up all but 1.5% or so of the library.
NOD2-RIPK2 inh – blocks binding of human NOD2 to RIPK2 | O43353 | CHO BLA complementation NOD2-RIPK2, CCF4 ratio | AID 624267 | inhibition, % at 4.98 µM | hit rate 0.38% among 360,000; in the data active = inhibition above about 21%;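 note: 0% = vehicle only and 100% = reference blocker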
TLR4-MyD88 BLA – inhibitors of human TLR4-MyD88 binding; AID 861; hit rate 0.18% among 200,000; HeLa CL3-4 TLR4/MyD88 BLA complementation, FRET ratio; O00206+Q99836; inhibition, % at 8.4 µM; in the data active = inhibition above about 25%;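 note: 0% = vehicle and 100% = reference inhibitor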
TLR9-MyD88 inh – TLR9-MyD88 interaction inhibition | Q9NR96+Q99836 | CHO BLA complementation TLR9-MyD88, CCF4 FRET ratio | inhibition, % at 4.98 µM | hit rate 0.21% among 340,000 | AID 504734;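 active = inhibition above the mean over all tested compounds plus 3 SD, cut at about 21% in these data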;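 note: 0% = DMSO only wells and 100% = clavulanate BLA inhibitor control wells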
B2AR ag – activates human beta-2 adrenergic receptor causing internalization; P07550; Am2.2-beta2AR cells, FAP receptor internalization, flow cytometry; response, % (concentration not given with the values); hit rate 0.43% among 340,000; AID 504454;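 active = response above a set limit, near 3 SD of response in nonfluorescent compounds, cut at about 42% in these data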
Target sequence (P07550 whole entry, looked up): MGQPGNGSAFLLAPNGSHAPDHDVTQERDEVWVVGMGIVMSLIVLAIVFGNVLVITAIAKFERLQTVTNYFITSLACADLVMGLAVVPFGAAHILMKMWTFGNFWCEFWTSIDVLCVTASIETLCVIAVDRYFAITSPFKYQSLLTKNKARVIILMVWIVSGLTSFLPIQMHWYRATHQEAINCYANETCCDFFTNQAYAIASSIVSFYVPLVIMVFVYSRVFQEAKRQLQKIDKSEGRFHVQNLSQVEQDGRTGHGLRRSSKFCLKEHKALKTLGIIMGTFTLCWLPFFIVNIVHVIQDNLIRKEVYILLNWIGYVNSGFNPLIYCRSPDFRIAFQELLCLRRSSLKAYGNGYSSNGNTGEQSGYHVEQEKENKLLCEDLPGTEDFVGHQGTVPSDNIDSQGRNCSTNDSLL
ABHD5 PLIN5 PPI – blocks binding of human ABHD5 to perilipin-5. Split G. princeps luciferase complementation, luminescence, 4 h. Q00G26+Q8WTS1. hit rate 0.78% among 360,000. inhibition, % at 4 µM. AID 602281;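 active = inhibition above the mean inhibition across every tested compound plus 3 SD, cut at about 22% in these data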;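 note: 0% = DMSO only wells and the 100% control is not disclosed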
NTR1 ag – NTR1 (human) agonism. P30989. NTR1-U2OS beta-arrestin-GFP spot imaging, agonist mode. activation, % at 20 µM. hit rate 0.17% among 330,000. AID 493036;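 active = activation at or above 40% of the spot to cytoplasm intensity ratio, with at least 20 cells analyzed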;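 note: 0% = DMSO without peptide and 100% = 100 nM NTR1 peptide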
* marks the source's active call; other numbers are inactive results; · = no result shown.

SMILES | NOD2-RIPK2 inh | TLR4-MyD88 BLA | TLR9-MyD88 inh | B2AR ag | ABHD5 PLIN5 PPI | NTR1 ag
OCCN1CCN(C2Cc3cc(Cl)ccc3Sc3ccc(Cl)cc32)CC1 (centres undefined) (tested in a mixture with another compound) | -1.4 | -4.8 | 6.4 | 8.1 | 23.0* | 9.8
CNCc1ccccc1Sc1ccc(O)c(O)c1 | 5.6 | -20.5 | -6.2 | -0.8 | 23.0* | ·
O=C(CBr)c1ccc([N+](=O)[O-])c(CS(=O)(=O)c2ccc(Cl)cc2)c1 | 5.6 | · | 1.7 | 11.3 | 26.9* | 1.7
CC1(C)Cc2c(C#N)c(N3CCOCC3)nc(-c3ccccc3)c2CO1 | -4.4 | -16.3 | 5.7 | -2.7 | -9.1 | 2.0
CCOc1cc(/C=C2/C(=O)ON=C2C)ccc1OCc1ccccc1F | 0.9 | 11.5 | 11.1 | 76.8* | 7.8 | 74.7*
CCc1nc2c(OCc3ccccc3C(=O)OC)cccn2c1N(C)C(=O)c1cccc(OC)c1 | 12.1 | · | · | · | 18.2 | ·
COc1cccc(C(=O)Nc2ccc3nc(N4CCN(c5ncccn5)CC4)cc(C)c3c2)c1OC | · | -2.0 | · | · | · | 46.7*
Nc1[nH]c(C(=O)c2ccccc2)c(-c2ccc(Cl)cc2)c1C(=O)NCCc1c[nH]c2ccccc12 | -0.2 | · | · | · | -8.5 | ·
N#C/C(=C\c1c(Cl)cccc1Cl)c1nc2ccccc2[nH]1 | 14.9 | · | 1.9 | 56.2* | -3.6 | 0.6
CCCc1nc2ccc(C)cn2c1Cc1ccccc1C(F)(F)F | 3.6 | · | · | · | 5.5 | ·
Cn1c(=O)cc(OCC(=O)NCc2ccccn2)c2ccccc21 | 15.6 | 7.6 | -5.4 | -1.4 | 72.5* | -1.4
O=C(NCCCO)/C(=C/c1ccc(-c2cccc([N+](=O)[O-])c2)o1)NC(=O)c1ccccc1 | 6.8 | -5.3 | 5.6 | -13.9 | 7.9 | 0.7
CC1CCN(c2nc(-c3ccco3)c3c(c2C#N)CC(C)(C)OC3)CC1 | 1.9 | -0.7 | -0.2 | 10.1 | 22.8* | 4.4
CCOC(=O)C1=C(C)N(c2ccccc2)C(=O)/C1=C\c1cccs1 | -5.0 | -14.2 | -9.4 | 91.2* | 3.1 | 4.2
CC(=O)c1ccc(OCc2cn(CC(=O)c3ccc(O)cc3)nn2)c(C)c1 | 2.5 | · | 10.1 | · | 6.0 | ·
Cc1cc(N2CCN(C)CC2)nc2ccc(NC(=S)N3CCN(c4cccc(Cl)c4)CC3)cc12 | -7.8 | -17.6 | -5.5 | 25.5 | 9.7 | 0.4
CCOc1cccc2sc(N(CCN(C)C)C(=O)c3cc4ccccc4cc3OC)nc12 | 13.1 | · | -1.9 | 21.3 | 23.0* | 30.4
CCO/C(C)=N/Oc1cc(OC)cc(OC)c1 | -2.8 | · | · | · | -8.1 | ·
CC(Sc1ccc(Cl)cc1)C(=O)Nc1ccccc1-c1ccccc1 (centres undefined) | 10.8 | -4.0 | -14.0 | 1.7 | -4.8 | ·
CN(C)c1nc(Oc2ccc(N)cc2)nc(N(C)C)n1 | 8.9 | -14.8 | -0.3 | 76.7* | 6.9 | -0.3
COc1cccc2sc(N(CCCN(C)C)C(=O)c3ccc(S(=O)(=O)N4CCc5ccccc5C4)cc3)nc12 | 12.7 | · | 3.0 | 55.8* | 21.5 | 3.5
C(=C\c1ccccc1)/CN1CCN(C(c2cc3ccccc3o2)c2nnnn2-c2ccc3c(c2)OCCO3)CC1 (centres undefined) | -14.9 | · | · | · | 9.8 | ·
Cc1ccc(Nc2cc(C)nn2-c2nc(C)cc(=O)[nH]2)cc1 | 53.1* | 15.8 | 41.1* | 31.2 | -5.8 | 18.9
O=C1c2ccccc2C(O)(c2ccccc2)N1C1CC1 (centres undefined) | -3.2 | · | -0.7 | 4.5 | 5.3 | -0.7
Cc1ccc(-c2nn(-c3ccccc3)cc2/C=N/NC(=O)CSc2nnc(C)n2-c2ccccc2)cc1 | -4.8 | -4.5 | -4.2 | 89.4* | 11.7 | 5.1
SMILES | NOD2-RIPK2 inh | TLR4-MyD88 BLA | TLR9-MyD88 inh | B2AR ag | ABHD5 PLIN5 PPI | NTR1 ag
O=[N+]([O-])c1cc([N+](=O)[O-])c2cccnc2c1Oc1ccccc1O | -3.3 | 0.8 | 1.7 | 50.8* | 2.3 | ·
O=C(/C=C/c1ccco1)NC(=S)Nc1ccc(N2CCCC2)cc1 | -3.4 | -13.9 | 0.6 | 43.6* | 2.6 | 4.0
Cc1nc2cc(NCc3nc4ccccc4n3Cc3ccccc3)ccc2n1C | 2.4 | 3.8 | 4.9 | -3.6 | 22.3* | 2.6
O=C(Nc1cccc(F)c1)c1ccc(-c2cccnc2)c2ccoc12 | 8.3 | · | · | · | 9.4 | ·
O=C(NCc1ccccc1)C1C(c2ccccc2)=Nc2ccccc2N1C(=O)c1cccnc1 (centres undefined) | 3.9 | · | · | · | -0.6 | ·
O=c1cc(N=Nc2ccc(Cl)cc2)[nH]c(=O)[nH]1 | -4.9 | · | -19.3 | 51.0* | -20.4 | ·
C#CCOCCOCCOCCNc1nc(N2CCN(C(=O)CCCCCCCCCCNC(=O)[C@H](CCCCN)n3cc(CCO)nn3)CC2)nc(N2CCN(C(=O)CCCCCCCCCCNC(=O)[C@H](CCCCN)n3cc(CCCC(=O)O)nn3)CC2)n1 | -3.4 | · | -4.3 | 31.7 | 15.6 | 13.5
CCOc1ccccc1C(=O)Nc1ccc2nc(N3CCN(c4ncccn4)CC3)cc(C)c2c1 | · | -3.1 | · | · | · | 13.0
O=C(N/N=C/C=C/c1ccco1)c1ccncc1 | -4.2 | · | -13.3 | 0.7 | 21.0 | 0.0
CC(C)=CCC/C(C)=C/CNC(=O)C[C@H]1C[C@H](C(=O)N2CCOCC2)[C@@]2(CCC3CCCC3)c3[nH]c4cc(CCC(=O)N(C)C)ccc4c3CCN2C1=O | 6.3 | · | 3.7 | 1.0 | -0.2 | 17.3
CCc1nc2c(OCc3cccc(Cl)c3)cccn2c1N(C)C(=O)C1CC1 | -4.1 | · | · | · | 2.9 | ·
COc1ccc(C(=O)/C=C/C(=O)N(CC(=O)NCCC(C)C)Cc2cccs2)c(O)c1 | 12.0 | 11.0 | 2.8 | 119.7* | 12.2 | ·
COc1ccc(C(=O)N(Cc2ccco2)Cc2cccs2)c(O)c1 | -10.8 | 0.0 | -4.1 | 1.5 | 3.8 | -0.8
CC(C)C[C@H]1COc2cccc(N(C)CCO)c2S(=O)(=O)N1 | 5.5 | · | · | · | -2.7 | ·
C#CCOCCOCCOCCNc1nc(N2CCN(C(=O)CCCCCCCCCCNC(=O)[C@@H](CCSC)n3cc(CCO)nn3)CC2)nc(N2CCN(C(=O)CCCCCCCCCCNC(=O)[C@H](CCC(=O)O)n3cc(CCCCCN)nn3)CC2)n1 | -1.2 | · | -6.5 | 31.7 | 41.3* | -0.1
CCCCn1c2c(c(=N)c3ccccc31)CCC2 | -9.2 | · | -4.5 | -4.9 | 4.2 | 3.3
C#CCOCCOCCOCCNc1nc(N2CCN(C(=O)CCCCCCCCCCNC(=O)[C@@H](CCC(=O)O)n3cc(CCCCCN)nn3)CC2)nc(N2CCN(C(=O)CCCCCCCCCCNC(=O)[C@H](CO)n3cc(CCCSC)nn3)CC2)n1 | -7.9 | · | 6.3 | 13.3 | 46.9* | -0.7
COc1ccc(OC)c(-c2csc(NC(=O)COC(=O)c3ccc(NC(=O)CC#N)cc3)n2)c1 | 6.1 | · | 1.1 | 42.4* | -6.9 | 0.3
COc1ccc(-c2nn(-c3ccccc3)cc2/C=C/C(=O)OCC(=O)Nc2ccc(C#N)cc2)cc1 | -3.9 | -3.5 | 0.7 | 55.1* | 2.4 | 9.2

Screening data from PubChem.
